Consider eleven compounds from ChEMBL document CHEMBL3988442, “University of Dundee, Small-Polar-MMV Screening Library” (2021).

Holding throughout (design): scale not given: direction of the effect not stated beside the values
The target of test [1] is Protein translocase subunit SecA (Escherichia coli (strain K12)) (UniProt P10408). Nature of the test: Assay to Identify E. coli SecA ATPase Inhibitors. The test is classed as functional. The conditions noted are these: 30 µM.
Test [2] has as its target T1, Ubiquitin-activating enzyme e1, putative (Leishmania donovani (strain BPK282A1)) (UniProt E9BSI1).
T1 sequence (whole entry): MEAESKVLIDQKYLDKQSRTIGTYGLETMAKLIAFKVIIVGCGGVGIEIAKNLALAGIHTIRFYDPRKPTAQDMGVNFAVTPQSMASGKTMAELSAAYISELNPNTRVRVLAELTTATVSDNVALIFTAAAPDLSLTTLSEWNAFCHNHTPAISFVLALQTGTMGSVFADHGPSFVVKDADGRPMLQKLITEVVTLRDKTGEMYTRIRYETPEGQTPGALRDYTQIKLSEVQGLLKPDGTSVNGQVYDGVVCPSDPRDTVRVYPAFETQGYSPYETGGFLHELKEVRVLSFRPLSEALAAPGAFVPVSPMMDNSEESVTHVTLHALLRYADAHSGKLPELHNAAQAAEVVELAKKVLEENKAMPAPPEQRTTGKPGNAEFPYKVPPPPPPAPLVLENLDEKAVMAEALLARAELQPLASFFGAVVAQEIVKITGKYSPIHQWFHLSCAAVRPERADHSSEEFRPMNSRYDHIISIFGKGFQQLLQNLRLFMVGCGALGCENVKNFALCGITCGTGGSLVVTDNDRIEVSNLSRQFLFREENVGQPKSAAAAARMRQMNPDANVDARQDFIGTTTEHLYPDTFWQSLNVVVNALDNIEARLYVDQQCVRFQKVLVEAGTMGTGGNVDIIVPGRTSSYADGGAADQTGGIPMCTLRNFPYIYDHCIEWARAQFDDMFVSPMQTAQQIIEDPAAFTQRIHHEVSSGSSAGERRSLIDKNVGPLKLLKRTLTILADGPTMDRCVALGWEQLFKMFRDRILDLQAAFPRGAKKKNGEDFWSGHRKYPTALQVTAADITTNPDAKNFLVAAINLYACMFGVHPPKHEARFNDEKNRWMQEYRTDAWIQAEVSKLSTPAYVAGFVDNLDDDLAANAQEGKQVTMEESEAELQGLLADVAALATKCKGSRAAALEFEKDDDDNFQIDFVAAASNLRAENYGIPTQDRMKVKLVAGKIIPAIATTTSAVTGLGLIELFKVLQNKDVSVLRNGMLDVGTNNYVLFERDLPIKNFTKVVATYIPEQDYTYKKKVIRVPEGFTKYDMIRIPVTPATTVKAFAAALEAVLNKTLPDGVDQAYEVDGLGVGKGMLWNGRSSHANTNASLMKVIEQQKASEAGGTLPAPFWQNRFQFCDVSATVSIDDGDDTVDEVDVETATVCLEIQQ
Put plainly: Leishmania donovani Ubiquitin Activating Enzyme (LdE1). The test is classed as functional. The note with it: 30 µM.

Test [3] addresses AMP-activated protein kinase, AMPK (Homo sapiens) (UniProt P54646+O43741+P54619+Q9UGJ0+Q9Y478+Q13131+Q9UGI9). Put plainly: AMP-dependent Kinase enzyme assay. An in vitro enzyme assay that detects ADP turnover that is directly proportional to AMPK activity. This uses naive AMPK that is activated during the assay with MK-8722. In kind it is functional. The note with it: 30 µM.
Test [4] has as its target Sialic acid-binding Ig-like lectin 9 (Homo sapiens) (UniProt Q9Y336). Nature of the test: Hs-Siglec9 ALPHAscreen SOP 20170721. The note with it: 10 µM. In general terms: In Alpha technology, singlet oxygen from a donor bead excites a nearby acceptor bead.
The subject of another test is Trypanosoma cruzi. Put plainly: Trypanosoma cruzi phosphomannomutase and mannose-1-phosphate guanylyltransferase assay. In kind it is functional. The note with it: 10 µM.
In test [5] the target is T2, Arginase-2, mitochondrial (Homo sapiens) (UniProt P78540).
T2 sequence (whole entry): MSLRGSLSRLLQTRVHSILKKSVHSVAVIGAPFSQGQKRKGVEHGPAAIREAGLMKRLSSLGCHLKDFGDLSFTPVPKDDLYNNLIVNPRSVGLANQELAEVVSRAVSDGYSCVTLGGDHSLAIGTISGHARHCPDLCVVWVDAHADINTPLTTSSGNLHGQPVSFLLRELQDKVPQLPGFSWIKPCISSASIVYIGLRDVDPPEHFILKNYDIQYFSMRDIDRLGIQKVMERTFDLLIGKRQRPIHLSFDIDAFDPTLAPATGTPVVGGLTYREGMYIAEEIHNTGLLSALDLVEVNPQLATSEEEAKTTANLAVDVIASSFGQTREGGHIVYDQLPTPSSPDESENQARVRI
Put plainly: in vitro enzyme assay to detect the production of urea directly proportional to the activity of Arginase II. Also: in the data most compounds retested in dose-response had high values. The conditions noted are these: 33.3 µM. In kind it is functional.

Test [6] deals with T3, Proteasome subunit beta (Trypanosoma cruzi) (UniProt O96673).
T3 sequence (whole entry): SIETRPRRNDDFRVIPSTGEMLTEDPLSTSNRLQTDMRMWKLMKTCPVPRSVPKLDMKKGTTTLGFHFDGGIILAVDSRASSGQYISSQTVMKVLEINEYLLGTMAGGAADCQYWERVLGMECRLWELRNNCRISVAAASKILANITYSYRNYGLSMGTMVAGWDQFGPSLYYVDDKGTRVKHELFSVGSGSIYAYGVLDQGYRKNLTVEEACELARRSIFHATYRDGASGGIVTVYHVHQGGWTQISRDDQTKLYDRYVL
Put plainly: Trypanosoma cruzi proteasome chymotrypsin-like activity (TcProtChymo) assay. Also: in the data most compounds retested in dose-response had high values. The test is classed as functional. The note with it: 9.37 µM.

A further test is filed under the species Homo sapiens. Nature of the test: To identify inhibition of the IFN signalling (Jak-Stat) pathway via expression of an eGFP reporter gene under the control of an IFN-stimulated response element (ISRE) containing MxA promoter. In kind it is functional. The conditions noted are these: 30 µM.
Test [7] has as its target T4, Tyrosyl-tRNA synthetase, putative (Trypanosoma cruzi (strain CL Brener)) (UniProt Q4DSP6).
T4 sequence (whole entry): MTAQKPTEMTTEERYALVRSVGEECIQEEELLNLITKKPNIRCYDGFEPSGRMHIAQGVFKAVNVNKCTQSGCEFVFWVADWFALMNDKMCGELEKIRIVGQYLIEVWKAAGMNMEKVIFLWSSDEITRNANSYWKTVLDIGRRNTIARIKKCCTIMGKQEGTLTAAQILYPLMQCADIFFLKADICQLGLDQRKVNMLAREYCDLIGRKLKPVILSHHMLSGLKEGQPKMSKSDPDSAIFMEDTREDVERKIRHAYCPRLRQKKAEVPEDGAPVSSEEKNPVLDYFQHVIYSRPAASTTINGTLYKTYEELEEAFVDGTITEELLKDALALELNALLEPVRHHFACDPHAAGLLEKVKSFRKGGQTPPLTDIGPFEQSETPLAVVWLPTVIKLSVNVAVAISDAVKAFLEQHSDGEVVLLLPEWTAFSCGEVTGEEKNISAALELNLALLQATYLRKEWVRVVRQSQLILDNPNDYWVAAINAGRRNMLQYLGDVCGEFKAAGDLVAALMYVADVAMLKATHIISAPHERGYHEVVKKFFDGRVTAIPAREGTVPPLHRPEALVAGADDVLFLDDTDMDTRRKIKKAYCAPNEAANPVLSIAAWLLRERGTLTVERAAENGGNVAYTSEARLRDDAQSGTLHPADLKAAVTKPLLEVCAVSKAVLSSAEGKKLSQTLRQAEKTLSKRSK
Put plainly: Trypanosoma cruzi tyrosyl tRNA synthetase (TcYRS) _High Tyrosine SOP. Also: in the data most compounds retested in dose-response had high values. The test is classed as functional. The conditions noted are these: 30 µM.

Test [8] has as its target T4, Tyrosyl-tRNA synthetase, putative (Trypanosoma cruzi (strain CL Brener)). Nature of the test: Trypanosoma cruzi tyrosyl tRNA synthetase (TcYRS) SOP. In kind it is functional. The conditions noted are these: 30 µM.
Test [9] concerns the target Chromo domain-containing protein 1 (Saccharomyces cerevisiae (strain ATCC 204508 / S288c) (Baker's yeast)) (UniProt P32657). Nature of the test: ScCHD-1 Enzyme Inhibition Assay. Also: in the data most compounds retested in dose-response had high values. In kind it is functional. The note with it: 30 µM.

For some of these results: Potency and affinity values are given separately.

Protein translocase subunit SecA (Escherichia coli (strain K12)), sequence (P10408 whole entry): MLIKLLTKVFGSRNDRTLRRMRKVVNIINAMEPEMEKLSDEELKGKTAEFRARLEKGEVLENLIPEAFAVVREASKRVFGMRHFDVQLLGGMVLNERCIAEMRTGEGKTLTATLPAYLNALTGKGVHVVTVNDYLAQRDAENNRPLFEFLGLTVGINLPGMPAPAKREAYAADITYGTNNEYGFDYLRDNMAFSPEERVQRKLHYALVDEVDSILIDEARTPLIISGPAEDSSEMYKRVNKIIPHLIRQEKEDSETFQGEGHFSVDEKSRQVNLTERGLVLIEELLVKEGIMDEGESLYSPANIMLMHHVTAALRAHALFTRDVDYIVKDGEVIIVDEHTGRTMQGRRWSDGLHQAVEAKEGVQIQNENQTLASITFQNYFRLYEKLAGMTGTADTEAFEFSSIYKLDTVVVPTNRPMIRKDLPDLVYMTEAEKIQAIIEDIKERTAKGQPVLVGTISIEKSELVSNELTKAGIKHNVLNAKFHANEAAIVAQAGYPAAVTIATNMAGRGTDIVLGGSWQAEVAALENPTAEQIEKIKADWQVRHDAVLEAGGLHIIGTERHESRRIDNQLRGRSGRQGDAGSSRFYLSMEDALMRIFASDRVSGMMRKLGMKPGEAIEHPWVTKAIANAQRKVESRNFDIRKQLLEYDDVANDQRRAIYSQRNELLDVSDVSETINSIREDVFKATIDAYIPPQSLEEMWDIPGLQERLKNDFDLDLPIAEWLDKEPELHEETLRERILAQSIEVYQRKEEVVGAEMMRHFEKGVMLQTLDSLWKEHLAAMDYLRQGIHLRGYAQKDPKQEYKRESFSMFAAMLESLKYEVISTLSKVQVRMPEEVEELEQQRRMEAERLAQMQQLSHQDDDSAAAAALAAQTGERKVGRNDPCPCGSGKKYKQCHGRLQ
Chromo domain-containing protein 1 (Saccharomyces cerevisiae (strain ATCC 204508 / S288c) (Baker's yeast)), sequence (P32657 whole entry, the tested form may be a part): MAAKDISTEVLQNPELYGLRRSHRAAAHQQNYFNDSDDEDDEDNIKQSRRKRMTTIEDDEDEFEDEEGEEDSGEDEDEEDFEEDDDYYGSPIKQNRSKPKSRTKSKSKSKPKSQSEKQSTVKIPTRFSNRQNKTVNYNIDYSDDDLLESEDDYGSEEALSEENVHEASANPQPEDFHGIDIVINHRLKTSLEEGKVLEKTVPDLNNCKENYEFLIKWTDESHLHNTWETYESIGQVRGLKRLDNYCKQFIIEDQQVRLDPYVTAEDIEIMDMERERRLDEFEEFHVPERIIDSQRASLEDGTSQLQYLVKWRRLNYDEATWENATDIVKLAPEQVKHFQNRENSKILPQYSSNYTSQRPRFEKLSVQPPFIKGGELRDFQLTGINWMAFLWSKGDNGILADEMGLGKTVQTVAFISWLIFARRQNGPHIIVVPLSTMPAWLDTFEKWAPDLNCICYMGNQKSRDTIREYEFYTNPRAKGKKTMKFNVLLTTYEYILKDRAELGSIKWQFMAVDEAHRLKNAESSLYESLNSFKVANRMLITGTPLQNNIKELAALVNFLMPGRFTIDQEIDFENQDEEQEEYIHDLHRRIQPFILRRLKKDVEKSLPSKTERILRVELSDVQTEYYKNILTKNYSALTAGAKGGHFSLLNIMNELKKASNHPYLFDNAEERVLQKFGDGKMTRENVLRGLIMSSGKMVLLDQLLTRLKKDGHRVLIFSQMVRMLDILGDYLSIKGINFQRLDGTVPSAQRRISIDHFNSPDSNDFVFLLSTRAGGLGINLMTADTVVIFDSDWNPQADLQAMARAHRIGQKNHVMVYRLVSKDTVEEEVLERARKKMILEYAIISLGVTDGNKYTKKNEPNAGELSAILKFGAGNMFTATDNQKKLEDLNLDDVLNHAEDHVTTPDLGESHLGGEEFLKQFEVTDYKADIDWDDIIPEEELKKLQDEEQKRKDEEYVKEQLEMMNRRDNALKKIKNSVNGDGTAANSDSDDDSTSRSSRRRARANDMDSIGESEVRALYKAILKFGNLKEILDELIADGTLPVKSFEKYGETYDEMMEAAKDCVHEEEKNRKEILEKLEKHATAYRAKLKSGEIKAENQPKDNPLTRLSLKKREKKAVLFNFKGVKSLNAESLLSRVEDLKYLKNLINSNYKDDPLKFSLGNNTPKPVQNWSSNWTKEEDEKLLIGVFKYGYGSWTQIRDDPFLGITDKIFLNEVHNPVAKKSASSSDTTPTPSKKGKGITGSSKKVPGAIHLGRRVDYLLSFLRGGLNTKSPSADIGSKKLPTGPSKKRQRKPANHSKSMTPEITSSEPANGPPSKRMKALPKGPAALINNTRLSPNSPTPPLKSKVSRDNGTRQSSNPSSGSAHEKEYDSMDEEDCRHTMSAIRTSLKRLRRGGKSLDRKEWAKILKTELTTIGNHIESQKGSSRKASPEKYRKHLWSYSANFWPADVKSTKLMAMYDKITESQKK
Sialic acid-binding Ig-like lectin 9 (Homo sapiens), sequence (Q9Y336 whole entry): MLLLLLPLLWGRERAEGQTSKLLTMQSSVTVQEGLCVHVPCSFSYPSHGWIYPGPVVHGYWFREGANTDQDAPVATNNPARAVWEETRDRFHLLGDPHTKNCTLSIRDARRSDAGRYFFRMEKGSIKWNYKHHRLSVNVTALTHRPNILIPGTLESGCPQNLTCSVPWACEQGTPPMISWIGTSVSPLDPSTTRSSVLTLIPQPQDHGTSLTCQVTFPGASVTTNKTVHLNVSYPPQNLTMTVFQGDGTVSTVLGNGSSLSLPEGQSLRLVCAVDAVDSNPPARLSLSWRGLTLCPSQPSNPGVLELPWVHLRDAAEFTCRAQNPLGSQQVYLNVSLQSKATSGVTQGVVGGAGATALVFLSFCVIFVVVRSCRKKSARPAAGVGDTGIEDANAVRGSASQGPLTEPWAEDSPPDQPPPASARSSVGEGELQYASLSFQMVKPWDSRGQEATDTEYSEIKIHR

On to `O=C(NCCN1CCc2ccccc2C1)c1scnc1Cl`, for which the Percent Effect in [1] is -2.6%; in test [2], 13.2%; in test [3] it was -2.29%; in [4], -8.63%; in the test with Trypanosoma cruzi, 6.26%; in test [5], -3.24%. Moreover, the Percent Effect in test [6] is 18%; in the test listed under Homo sapiens, 6.79%; in test [7], -6.4%; in test [8], 23.5%; in [9], -6.08%.

Take `CN(C(=O)C1CSCN1S(=O)(=O)c1ccc(F)cc1)C1CC1` (stereo unspecified): the Percent Effect in test [1] is -6.46%; in [2], 0%; in test [3] it was -0.918%; in test [4], 1.18%; in the test on Trypanosoma cruzi it was -5.57%; in [5] it was -2.73%. The Percent Effect in [6] was 6.27%; in the test filed under Homo sapiens it was -19.6%; in test [7] it was 3.23%; in test [8], 11.1%; in test [9] it was 0.714%.

For the compound `Cn1nnc2c1CCN(Cc1ccccc1)C2COCC1CC1` (stereo unspecified), the Percent Effect in test [1] is -1.15%; in [2] it was 2.67%; in test [3], -10.3%; in test [4], -0.164%; with Trypanosoma cruzi it was 3.15%; in test [5], 2.1%. Moreover, the Percent Effect is 5.9% in test [6]; 8.15% in the test filed under Homo sapiens; 14.9% in [7]; 24.4% in test [8]; -11.1% in test [9].

For the compound `CCN(CC)C(=O)c1nnc2ccc(N3CCOCC3)cc2n1`, the Percent Effect in test [1] is -7.46%; in test [2] it was 9.33%; in test [3] it was -17.9%; in test [4], 3.43%; in the test on Trypanosoma cruzi, 7.27%; in test [5], -7.57%. For the same compound, the Percent Effect in [6] was 14.1%; in the test filed under Homo sapiens, 11.4%; in [7], 3.17%; in test [8], 12.8%; in [9], -14.1%.

As to `O=C1N(Cc2ccc(F)c(F)c2)CCCC12CCN(C1CCSCC1)C2` (stereo unspecified), the Percent Effect in test [1] is -4.12%; in [2], -8%; in test [3], -4.64%; in [4] it was 30.2%; in the test with Trypanosoma cruzi, 9.25%; in [5], 23.4%. The Percent Effect in test [6] was found to be 9.77%; in the test filed under Homo sapiens it was 3.27%; in [7], 15.8%; in test [8], 25.9%; in test [9] it was 0.965%.

Turning to `Cc1nc(C2CCCN2CCCS(=O)(=O)N(C)C)no1` (stereo unspecified), the Percent Effect in test [1] was -4.22%; in test [2], 28.9%; in [3] it was -4.98%; in test [4], -5.59%; in the test with Trypanosoma cruzi it was 2.26%; in test [5] it was -0.383%. For the same compound, the Percent Effect is 13.4% in test [6]; 10.9% in the test listed under Homo sapiens; -5.39% in test [7]; 17.1% in test [8]; -9.28% in [9].

In the case of `Cc1cccc(CNC(=O)CNc2cc(CO)ccc2Cl)c1`, the Percent Effect in [1] is -6.11%; in test [2] it was 2.63%; in [3], 4.86%; in test [4], -0.518%; in the test with Trypanosoma cruzi it was -1.27%; in [5], 1.18%. In addition, the Percent Effect was 11% in test [6]; -4.91% in the test filed under Homo sapiens; 4.25% in [7]; 7.79% in test [8]; -2.84% in test [9].

On to `CCC(CNC(=O)c1ccc(=O)[nH]n1)N1CCc2ccccc2C1` (stereo unspecified), for which the Percent Effect in test [1] is 0.395%; in test [2], 13.5%; in test [3] it was -10.4%; in test [4], 10.4%; with Trypanosoma cruzi it was 3.48%; in [5] it was 11.4%. For the same compound, the Percent Effect in test [6] was 17.9%; in the test listed under Homo sapiens it was 2.58%; in [7], 7.94%; in [8], 12.2%; in test [9], -3.16%.

Consider `CCN1CCC(NC(=O)CN2CCc3c(ncn3C)C2)CC1`, for which the Percent Effect is -4.55% in test [1]; 6.33% in [2]; -3.84% in test [3]; -0.206% in test [4]; -3.59% with Trypanosoma cruzi; 6.24% in [5]. In addition, the Percent Effect in test [6] was 9.43%; in the test listed under Homo sapiens, 10.1%; in test [7], -7.29%; in test [8], 0%; in test [9], -5.67%.

As to `CC(NC(=O)Cc1cccs1)c1nnc2n1CCCCC2` (stereo unspecified), the Percent Effect was -5.37% in [1]; 10.8% in test [2]; 0.496% in [3]; 4.55% in test [4]; 1.95% in the test on Trypanosoma cruzi; -1.66% in test [5]. The Percent Effect in [6] is -7.54%; in the test filed under Homo sapiens, -0.0451%; in [7] it was 3.96%; in test [8], 15.8%; in [9], 1.56%.

In the case of `CC(C)CNC(=O)Nc1ccc(CN2CCOC2=O)cc1`, the Percent Effect in test [1] is -6.23%; in test [2] it was -15.3%; in test [3], -5.54%; in [4], 6.22%; with Trypanosoma cruzi, -2.23%; in [5] it was 0.442%. Further, the Percent Effect is 12.8% in test [6]; 25.7% in the test filed under Homo sapiens; -7.37% in test [7]; -25.6% in test [8]; -1.07% in test [9].
